Test results published in the supplement of paper PMC11537057.
Counter-ions that a name gives are not always drawn. ± gives the standard deviation of the averaged measurements. Whole data set: some 1,700 compounds, median “cell number in HSV-1-infected wells relative to infected DMSO wells (H2B-RFP signal)” near 100, cut for the highest 2% near 140. The full list was thinned out, with the highest values kept by preference.

Test system: A549 infected with HSV-1
Test: cell number in HSV-1-infected wells relative to infected DMSO wells (H2B-RFP signal); higher = more surviving cells (uninfected or antiviral-protected wells give about 200%; low = toxicity)
Conditions: 10 µM; 48 h; MOI: 0.1
Procedure: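 Selleck FDA-approved library (L1300) screened in duplicate at 10 µM on A549 H2B-mRuby cells in 384-well plates, infected with HSV-1 strain 17 YFP-ICP4 at MOI 0.1 one hour before drug addition. Imaged after 2 days at 37°C. Cell growth (H2B-RFP) and infection (ICP4-YFP) are expressed as % of DMSO-treated wells. Hits: growth >90% and infection <20% of DMSO.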

SMILES | cell number in HSV-1-infected wells
O=c1oc2c(O)c(O)cc3c(=O)oc4c(O)c(O)cc1c4c23 [Ellagic acid] | 106 ± 2.3%
N=C1CCCN1Cc1[nH]c(=O)[nH]c(=O)c1Cl [Tipiracil hydrochloride] | 107 ± 1.8%
COC(=O)N[C@@H](C)CNc1nccc(-c2cn(C(C)C)nc2-c2cc(Cl)cc(NS(C)(=O)=O)c2F)n1 [Encorafenib (LGX818)] | 124 ± 6.5%
CNCC[C@H](Oc1cccc2ccccc12)c1cccs1 [Duloxetine HCl] | 92.1 ± 10%
CNCC[C@H](Oc1cccc2ccccc12)c1cccs1 [Duloxetine] | 121.44 ± 0.086%
CNC(=O)c1ccc(Nc2ncc(C(F)(F)F)c(NCc3nccnc3N(C)S(C)(=O)=O)n2)cc1 | 27.6 ± 6.6%
CC(C)(Oc1ccc(CCNC(=O)c2ccc(Cl)cc2)cc1)C(=O)O [Bezafibrate] | 147 ± 48%
CC(C)(Oc1ccc(C(=O)c2ccc(Cl)cc2)cc1)C(=O)O [Fenofibric acid] | 75.9 ± 3.5%
CC(C)(Oc1ccc(Cl)cc1)C(=O)O [Clofibric Acid] | 82.4 ± 11%
CC1(C)S[C@@H]2[C@H](NC(=O)COc3ccccc3)C(=O)N2[C@H]1C(=O)O [Penicillin V potassium salt] | 86.4 ± 5.6%
Cc1cc(C)cc(OCC2CNC(=O)O2)c1 (stereo unspecified) [Metaxalone] | 132 ± 16%
Nc1nc2[nH]cc(CCc3ccc(C(=O)N[C@@H](CCC(=O)O)C(=O)O)cc3)c2c(=O)[nH]1 [Pemetrexed] | 59.2 ± 18%
Nc1nc2[nH]cc(CCc3ccc(C(=O)N[C@@H](CCC(=O)O)C(=O)O)cc3)c2c(=O)[nH]1 [Pemetrexed Disodium Hydrate] | 67 ± 22%
CC(=O)SCC(Cc1ccccc1)C(=O)NCC(=O)OCc1ccccc1 (stereo unspecified) [Racecadotril] | 96.3 ± 17%
Cc1cc2c(cc1S(N)(=O)=O)S(=O)(=O)CCC2 [Meticrane] | 83.96 ± 0.47%
CS(=O)(=O)c1cccc(C[C@H](NC(=O)c2c(Cl)cc3c(c2Cl)CCN(C(=O)c2ccc4ccoc4c2)C3)C(=O)O)c1 [Lifitegrast] | 104 ± 15%
Cn1ncc(Cl)c1-c1cc(C(=O)N[C@H](CN)Cc2ccc(F)c(F)c2)oc1Cl | 69.8 ± 17%
COc1cc2nccc(Oc3ccc(NC(=O)C4(C(=O)Nc5ccc(F)cc5)CC4)cc3)c2cc1OC | 72.2 ± 7.6%

SMILES | cell number in HSV-1-infected wells
COc1cc2nccc(Oc3ccc(NC(=O)NC4CC4)c(Cl)c3)c2cc1C(N)=O [Lenvatinib (E7080)] | 104 ± 6%
COc1cc2nccc(Oc3ccc(NC(=O)C4(C(=O)Nc5ccc(F)cc5)CC4)cc3)c2cc1OC [Cabozantinib malate (XL184)] | 90.5 ± 47%
COc1cc2nccc(Oc3ccc(NC(=O)Nc4cc(C)on4)c(Cl)c3)c2cc1OC [Tivozanib (AV-951)] | 117 ± 40%
COc1cc2nccc(Oc3ccc(NC(=O)NC4CC4)c(Cl)c3)c2cc1C(N)=O [lenvatinib Mesylate] | 144 ± 32%
Cc1nccn1CC1CCc2c(c3ccccc3n2C)C1=O (stereo unspecified) [Ondansetron HCl] | 74.7 ± 25%
Cc1nccn1CC1CCc2c(c3ccccc3n2C)C1=O (stereo unspecified) [Ondansetron Hydrochloride Dihydrate] | 76 ± 13%
CN(C)CCC=C1c2ccccc2COc2ccccc21 [Doxepin HCl] | 104 ± 11%
Cc1[nH]cnc1CN1CCc2c(c3ccccc3n2C)C1=O [Alosetron Hydrochloride] | 112 ± 6.3%
COC(=O)C1=C(C)NC(C)=C(C(=O)OC(C)C)C1c1cccc2nonc12 (stereo unspecified) [Isradipine] | 97.7 ± 3.5%
O=NN(CCCl)C(=O)NC1CCCCC1 [Lomustine] | 84.7 ± 27%
CC/C=C(\C(=O)N[C@@H]1C(=O)N2C(C(=O)OCOC(=O)C(C)(C)C)=C(COC(N)=O)CS[C@H]12)c1csc(N)n1 [Cefcapene Pivoxil Hydrochloride] | 149.2 ± 0.042%
CO/N=C(\C(=O)N[C@@H]1C(=O)N2C(C(=O)O)=C(COC(C)=O)CS[C@H]12)c1csc(N)n1 [Cefotaxime sodium] | 103 ± 12%
CO/N=C(\C(=O)N[C@@H]1C(=O)N2C(C(=O)OCOC(=O)C(C)(C)C)=C(/C=C\c3scnc3C)CS[C@H]12)c1csc(N)n1 [Cefditoren Pivoxil] | 110 ± 2.6%
CCC(=O)NS(=O)(=O)c1ccc(-c2c(-c3ccccc3)noc2C)cc1 [Parecoxib] | 115 ± 8.7%
CCC(=O)NS(=O)(=O)c1ccc(-c2c(-c3ccccc3)noc2C)cc1 [Parecoxib Sodium] | 89.9 ± 1%
CC(=O)NO [Acetohydroxamic acid] | 127 ± 15%
Cc1nc(-c2ccc(OCC(C)C)c(C#N)c2)sc1C(=O)O [Febuxostat] | 95.2 ± 11%
O=C1[C@@H]2[C@H]3CC[C@H](C3)[C@@H]2C(=O)N1C[C@@H]1CCCC[C@H]1CN1CCN(c2nsc3ccccc23)CC1 [lurasidone] | 75.7 ± 27%
